Values joined by “and” are separate entries in the source; they are usually repeats but may differ in a detail not shown here. Identical values can stand only once. Inconclusive results are not listed. The source holds several records for some structures; these can differ, active in one and inactive in another. Active and inactive are the calls of the source. Calls come from the whole dose curve; as a rule, active = well fitted inhibition curve with a large enough effect in the repeat runs; inconclusive = weak or mixed curves, or effect the other way; inactive = no such curve, though single readings can be large or run the other way. Starred links: 1 amine or outer side, 2 acyl side, 3 side chain; linkers in the order of their positions; H or OH if unused. Positions of bridges follow the written chain, without caps; N, C: chain ends. Non-standard residues stand in square brackets, D forms with d. Residues, ends and D or L forms follow the SMILES beside them. Chains are numbered I, II in the order given. Actinocin(9to1) = Cc1c2oc3c(C)ccc(C(=O)[*:1])c3nc-2c(C(=O)[*:2])c(N)c1=O; NMeV = CN[C@H](C(=O)O)C(C)C; Sar = CNCC(=O)O
% is set by controls: 0 for no effect and ±100 for the full control effect; potency is the fitted concentration of half-maximal effect.

In the test the target is Androgen receptor (Homo sapiens) (UniProt P10275). The test can be described thus: qHTS assay to identify small molecule antagonists of the androgen receptor (AR) signaling pathway using the MDA cell line (AID 743042; note: nearly all actives have a fitted effect of over 55% in size). The conditions noted are these: MDA-kb2 AR-luc, MMTV luciferase, R1881 antagonist, 16 h; series mostly up to 70.3 µM; activity change, negative = inhibition: at the top concentration. An excerpt: U.S. Tox21 Program National Center for Advancing Translational Sciences [NCATS] NIH Chemical Genomics Center [NCGC] U.S. Environmental Protection Agency [EPA] National Institutes of Environmental Health Sciences [NIEHS] National Toxicology Program [NTP] U.S. Food and Drug Administration [FDA] Tox21 Assay Overview: Androgen receptor (AR), a nuclear hormone receptor, plays a critical role in AR-dependent prostate cancer and other androgen related diseases. Endocrine disrupting chemicals (EDCs) and their interactions with steroid hormone receptors like AR may cause disruption of normal endocrine function as well as interfere with metabolic homeostasis, reproduction, developmental and behavioral functions. To identify the compounds that inhibit AR signaling, MDA-kb2 AR-luc cell line (from ATCC, deposited by Wilson et al.) was used to screen the Tox21 10K compound library. MDA-kb2 AR-luc cell line is human breast carcinoma cell line that was stably transfected with a luciferase reporter gene under control of the MMTV promoter containing response elements for both androgen receptor (AR) and glucocorticoid receptor (GR).
Chain of Androgen receptor (Homo sapiens) (P10275 whole entry, looked up): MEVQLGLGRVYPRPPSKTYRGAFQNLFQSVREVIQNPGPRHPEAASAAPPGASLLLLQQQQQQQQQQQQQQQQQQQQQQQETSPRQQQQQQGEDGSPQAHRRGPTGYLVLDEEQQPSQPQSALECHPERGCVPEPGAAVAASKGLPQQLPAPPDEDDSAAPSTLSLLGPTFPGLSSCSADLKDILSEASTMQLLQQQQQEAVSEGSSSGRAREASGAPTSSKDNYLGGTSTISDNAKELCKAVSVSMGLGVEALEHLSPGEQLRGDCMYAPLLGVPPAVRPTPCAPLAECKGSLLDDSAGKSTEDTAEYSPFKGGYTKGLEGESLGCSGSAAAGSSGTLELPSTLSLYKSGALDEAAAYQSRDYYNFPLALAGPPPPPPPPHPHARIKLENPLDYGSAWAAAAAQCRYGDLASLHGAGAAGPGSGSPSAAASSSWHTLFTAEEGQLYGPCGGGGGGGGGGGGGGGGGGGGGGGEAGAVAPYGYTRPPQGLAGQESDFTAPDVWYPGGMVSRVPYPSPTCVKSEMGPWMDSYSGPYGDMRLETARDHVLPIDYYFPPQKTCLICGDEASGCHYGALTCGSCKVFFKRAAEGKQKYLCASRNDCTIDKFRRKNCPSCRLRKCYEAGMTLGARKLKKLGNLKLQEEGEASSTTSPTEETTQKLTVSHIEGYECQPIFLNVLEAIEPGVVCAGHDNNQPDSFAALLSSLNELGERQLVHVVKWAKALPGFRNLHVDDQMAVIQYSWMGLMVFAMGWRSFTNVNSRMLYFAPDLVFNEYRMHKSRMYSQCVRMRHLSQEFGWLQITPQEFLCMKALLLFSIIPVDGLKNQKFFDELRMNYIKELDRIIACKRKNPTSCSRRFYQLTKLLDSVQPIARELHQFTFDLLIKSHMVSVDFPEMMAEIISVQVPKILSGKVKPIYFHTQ
Tox21 Assay Protocol Summary: MDA-kb2 cells were dispensed at 3,000 cells/4 uL/well of culture medium into white wall/solid-bottom 1536-well plates using a Multidrop Combi (ThermoFisher Scientific, Waltham, MA) dispenser. After the assay plates were incubated at a 37C and 0% CO2 for 5 hr, 23 nL of compounds dissolved in DMSO, positive controls or DMSO only was transferred to the assay plate by a Pintool station (Kalypsys, San Diego, CA), followed by addition of 1 uL of agonist (R1881) in culture medium using a Bioraptr Flying Reagent Dispenser (FRD) workstation (Beckman Coulter, Indianapolis, IN, USA). The plates were incubated at a 37C and 0% CO2 for 16 h. After 15.5 h incubation, 1uL of CellTiter-Fluor reagent (Promega, Madison, WI) was added using a Bioraptr FRD to each plate for measuring cytotoxicity. The fluorescence intensity was quantified on a ViewLux plate reader (PerkinElmer, Shelton, CT) following 30 min incubation at 37C and 0% CO2. For measuring luciferase reporter gene activity, 4 uL of ONE-Glo reagent (Promega) was added to each plate using a Bioraptr FRD and luminescence was quantified on a ViewLux (PerkinElmer) plate reader after 30 min incubation at room temperature.
In general terms: In qHTS, concentration-response curves come from the screen itself.
In the case of `CCc1ccc(C(c2ccc(CC)cc2)C(Cl)Cl)cc1`, the Potency entry was “inactive”.

As for `Cc1c(O)cccc1C(=O)N[C@@H](CSc1ccccc1)[C@H](O)CN1C[C@H]2CCCC[C@H]2C[C@H]1C(=O)NC(C)(C)C`, the Potency is 26.6 µM (active) and 29.8 µM (active).

Take `Cc1cc(OCCOCC[N+](C)(C)Cc2ccccc2)ccc1C(C)(C)CC(C)(C)C`: the Potency was 18.8 µM (active) and 12.1 µM (active).

For the compound `Nc1cc(Cl)c(-c2cc(Cl)c(N)cc2Cl)cc1Cl`, the Potency was 54.4 µM (active) and 68.6 µM (active).

With `Cc1c2oc3c(C)ccc(C(=O)N[C@@H]4C(=O)N[C@H](C(C)C)C(=O)N5CCC[C@H]5C(=O)N(C)CC(=O)N(C)[C@@H](C(C)C)C(=O)O[C@@H]4C)c3nc-2c(C(=O)N[C@@H]2C(=O)N[C@H](C(C)C)C(=O)N3CCC[C@H]3C(=O)N(C)CC(=O)N(C)[C@@H](C(C)C)C(=O)O[C@@H]2C)c(N)c1=O` (I: T[dV]P[Sar][NMeV] / II: T[dV]P[Sar][NMeV]; ester I:1-I:C, II:1-II:C; linker I:N-II:N via Actinocin(9to1)), the Potency was 15 nM (active) and 4.2 nM (active).

Regarding `COC(=O)c1cccc(C(=O)OC)c1`, the Potency result was “inactive”.

With `BrC1CCC(Br)C(Br)CCC(Br)C(Br)CCC1Br` (configuration not stated), the “activity change, negative = inhibition” value was -0.844% (inactive).

With `Oc1ccc(Cl)cc1Cc1cc(Cl)ccc1O`, the Potency was 27.8 µM (active) and 38.6 µM (active).

In the case of `O=Nc1ccc(Nc2ccccc2)cc1`, the Potency was 54.8 µM (active).

For `CCCC(=O)c1ccccc1`, the “activity change, negative = inhibition” value is -6.93% (inactive).

With `CC(C)CCOCc1ccccc1`, the “activity change, negative = inhibition” value is 13.8% (inactive).

On to `CN1C(=O)c2ccc([N+](=O)[O-])cc2C1=O`, for which the “activity change, negative = inhibition” value is 0.526% (inactive).

As to `Oc1c(Cl)cc(Cl)c(Cl)c1Cc1c(O)c(Cl)cc(Cl)c1Cl`, the Potency is 13.3 µM (active) and 2.16 µM (active) and 5.45 µM (active).

Regarding `COc1cc(C(=S)N2CCOCC2)ccc1O`, the “activity change, negative = inhibition” value is 2.68% (inactive).

With `CCN(CC)CCOc1ccc(/C(=C(\Cl)c2ccccc2)c2ccccc2)cc1`, the “activity change, negative = inhibition” value was 3.87% (inactive).

For `CCOc1ccccc1C(N)=O`, the Potency result is “inactive”.

For the compound `Cc1ccc(-c2cc(C(F)(F)F)nn2-c2ccc(S(N)(=O)=O)cc2)cc1`, the Potency result is “inactive and 60.9 µM (active) and 68.6 µM (active)”.

As for `CCC(C)(Oc1ccc(C2(c3ccc(OC(C)(CC)C(=O)O)cc3)CCCCC2)cc1)C(=O)O` (configuration not stated), the “activity change, negative = inhibition” value was -4.68% (inactive).

As to `O=Cc1ccc(Cl)cc1`, the “activity change, negative = inhibition” value was -18.3% (inactive).

Regarding `CCCCCCCCCCCCCC[P+](CCCC)(CCCC)CCCC`, the Potency was 2.16 µM (active) and 1.54 µM (active).

On to `Nc1nc(=S)c2[nH]cnc2[nH]1`, for which the Potency result was “inactive”.

For `CC1=CC(=O)c2ccccc2C1=O`, the Potency result is “inactive and 30.6 µM (active)”.

Consider `OCC(CO)N[C@H]1C[C@](O)(CO)[C@@H](O)[C@H](O)[C@H]1O`, for which the “activity change, negative = inhibition” value is -1.77% (inactive).

Take `CCOc1ccc2c(c1)C(C)=CC(C)(C)N2`: the Potency entry is “inactive”.

With `Nc1ccc(O)cc1`, the Potency is 5.96 µM (active) and 12.2 µM (active) and 25.3 µM (active).

As for `CC(C)(O)CCC(C)(C)O`, the “activity change, negative = inhibition” value is 6.71% [at 95 µM] (inactive).

In the case of `COc1ccc(Cc2cnc(N)nc2N)cc1OC`, the “activity change, negative = inhibition” value was 12.1% (inactive).

Consider `CC1COC(=O)O1` (configuration not stated), for which the Potency entry was “inactive”.

`CCCCCCCCCCCCc1ccccc1O`: the Potency was 54.5 µM (active).

`CCN(CC)C(=O)Nc1ccc(OCC(O)CNC(C)(C)C)c(C(C)=O)c1` (configuration not stated): the “activity change, negative = inhibition” value is 12.9% (inactive).

For the compound `CC(=O)Nc1ccc(C(=O)CCl)cc1`, the “activity change, negative = inhibition” value is -3.78% [at 95 µM] (inactive).

For `CCN(CC)C(=S)SSC(=S)N(CC)CC`, the Potency was 266 nM (active) and 217 nM (active) and 140 nM (active).

The record behind these values is PubChem BioAssay (Tox21).
